# Screening results deposited in PubChem by National Center for Advancing Translational Sciences (NCATS).
# Shown are actives, neighbours in structure and some others; about 7.5% of the full set was active somewhere.
# HCMV antiviral: blocks human cytomegalovirus replication. activity change, negative = inhibition, % at 57.5 µM. HFF cells, HCMV-luciferase reporter, 72 h; active compounds read low. 410,000 compounds, 4.5% hits; in the data active means activity change below about -60%; inconclusive means no clear call, values can overlap the other calls; inactive means above about -39%
#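 After 16 h attachment at 37C, HFF cells received test compound and HCMV-luciferase (1 PFU/cell); reporter luminescence read 72 h later, data normalized against buffer-only and known inhibitor Salinomycin.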
# Vaccinia Venus: vaccinia inhibition (Venus reporter); Vaccinia virus Venus reporter expression, fluorescence; Potency, µM (doses to about 36.5 µM), without a hit: at the highest dose activity change, negative = inhibition, usual class: inhibitors; 330,000 compounds, 0.46% hits; AID 720580; calls by dose curve; tested in A549 cells; further: potency means the concentration at half of the fitted maximal effect; nearly all actives have a fitted effect of over 30% in size
# FBPA Giardia inh: Giardia lamblia aldolase inhibition; A8B2U2; purified Giardia FBPA; Potency, µM (doses to about 59.6 µM), inactives show at the highest dose activity, negative = inhibition, hits mostly inhibitors; 290,000 compounds, 0.71% hits; AID 2451; further: potency means the concentration at half of the fitted maximal effect; nearly all actives have a fitted effect of over 55% in size
# Target sequence (A8B2U2 whole entry, looked up): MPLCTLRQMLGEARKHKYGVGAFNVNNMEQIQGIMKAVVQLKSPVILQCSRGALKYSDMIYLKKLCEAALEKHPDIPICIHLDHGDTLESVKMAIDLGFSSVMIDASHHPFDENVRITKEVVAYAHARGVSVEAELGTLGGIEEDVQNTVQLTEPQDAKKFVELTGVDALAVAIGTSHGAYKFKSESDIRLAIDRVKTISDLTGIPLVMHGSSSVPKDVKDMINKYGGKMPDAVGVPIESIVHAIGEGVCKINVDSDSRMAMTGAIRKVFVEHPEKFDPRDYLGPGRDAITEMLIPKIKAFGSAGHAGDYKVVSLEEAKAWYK
#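 40 nM FBPA preincubated 10 min at RT with compound (up to 57.5 uM final), then substrate plus GAPDH/TPI/NAD/arsenate coupling and diaphorase/resazurin added. Fluorescence read after 20 min at RT, 525/598 nm.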
# VACV mCherry inh: inhibitors of vaccinia virus infection (mCherry reporter signal); 310,000 compounds, 0.63% hits; Vaccinia virus mCherry reporter infection, fluorescence; Potency, µM (titrated, usually from 36.5 µM), for inactives: at the top dose activity change, negative = inhibition, actives largely listed as inhibitors; calls by dose curve; tested in A549 cells; further: potency means the concentration at half of the fitted maximal effect; nearly all actives have a fitted effect of over 35% in size
# HCV inhibitor: blocks hepatitis C virus. Huh7.5.1 HCVcc-Cre infection, luciferase reporter, 44 h. Potency, µM (titrated, usually from 41.8 µM), for the others: at the top dose activity change, negative = inhibition, usual class: inhibitors. 340,000 compounds, 3.4% hits; further: potency means the concentration at half of the fitted maximal effect
#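 Whole-lifecycle infectious HCVcc-Cre system; cells 1,000/well, compound then virus (~0.5 moi) added 4 h after plating, 44 h culture. Luciferase read 15 sec following 15 min substrate incubation, room temp.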
# FMDV inh: antivirals against foot and mouth disease virus. FMDV antiviral cell-based qHTS. Potency, µM (highest dose often 57.9 µM), without a hit: at the highest dose activity change, negative = inhibition, hits mostly inhibitors. 410,000 compounds, 1.2% hits; calls by dose curve; tested in HEK293T cells; further: read-out not given here; potency means the concentration at half of the fitted maximal effect; nearly all actives have a fitted effect of over 45% in size
# * marks the source's active call; other numbers are inactive results; i = inactive; ? = inconclusive; · = no result shown; [ ] = remark or other dose. Unless noted, the call rests on the fitted dose curve; in most records, active means well fitted curve in the direction sought with a large enough effect; inconclusive means small, poorly fitted or top-dose-only effect, or another doubt; inactive means no such curve, though single readings can be large; an effect the other way counts as inactive or inconclusive. On the % scale 0 is the no-effect control and ±100 the full control effect.
SMILES,HCMV antiviral,Vaccinia Venus,FBPA Giardia inh,VACV mCherry inh,HCV inhibitor,FMDV inh
COc1ccc2nc(-c3nc4ccccc4[nH]3)c(C)nc2c1,17.0,·,·,·,·,·
CN(C)c1ccnc(C(=O)O)c1,-0.8,-4.6%,-2.2%,i,5.1%,7.5%
Cc1ccc(NC(=O)NCc2ccco2)cc1[N+](=O)[O-],-32.1,·,·,·,·,·
COC(=O)c1c(NC(=O)c2ccc(OC(C)C)cc2)sc2c1CC(C)(C)NC2(C)C,-0.2,17.8µM*,-0.9%,?,9.2%,-11.3%
CN(C)c1ccc(/C=C/c2ccnc3c(Cl)cccc23)cc1,·,26.8%,·,-5.3%,·,·
COc1ccc(OC)c(C2c3c(-c4ccc(Br)cc4)n[nH]c3C(=O)N2c2ccc(Cl)cc2)c1 (stereo not given),-104.9*,-23.6%,·,?,·,-24.0%
CC1CN(C(=O)c2ccc(Cl)c(S(=O)(=O)NCc3ccco3)c2)CC(C)O1 (stereo not given),14.4,·,·,·,6.6%,-3.3%
C=CCOc1c(Cl)cc(CNc2ccc(C)c(Cl)c2)cc1OC,·,·,-4.3%,·,·,·
Cc1cccc(C)c1Cn1c(C)c(C(=O)NCCC#N)sc1=O,-0.3,0.1%,·,i,·,-12.3%
COc1ccc(NC(=O)N2CCCC3(CCN(C(=O)c4cc(C(F)(F)F)cc(C(F)(F)F)c4)CC3)C2)cc1,·,·,-2.2%,·,·,-8.8%
CN(Cc1ccco1)c1ccnc(-c2ccccc2C(F)(F)F)n1,·,·,-5.9%,·,·,-6.2%
O=c1[nH]cnc2c1sc1nc3c(c(-c4ccc(Cl)cc4)c12)CCC3,?,2.82µM*,4.1%,·,5.9%,?
Cc1ccc(C(=O)NCC(=O)Nc2ccc3c(c2)CCC3)cc1,69.6,11.1%,·,i,10.8%,60.1%
COc1ccc(CC(=O)Nc2cc3oc4ccccc4c3cc2OC)cc1,63.1,?,-4.3%,?,4.47µM*,67.3%
CCCCN1CC(COCc2ccccc2)Oc2cccc(Oc3ccc(F)cc3)c2S1(=O)=O (stereo not given),-10.2,-12.4%,·,-19.4%,-15.8%,5.7%
O=S(=O)(c1cccc(F)c1)N1CCC(Oc2ccc(-n3cnnn3)cc2)CC1,-95.9*,-23.3%,·,-17.5%,·,?
CCc1cc2c(N3CCN(c4ccccc4)CC3)ncnc2s1,-70.0*,?,-0.3%,·,8.91µM*,25.1µM*
COc1ccc(OC)c(NC(=O)Cn2cc(C#N)c3cc(Br)ccc32)c1,-66.5*,·,0.1%,·,?,?
O=C(Cn1nc(-c2ccccc2Cl)ccc1=O)Nc1ccccc1-c1ccccc1,-64.1*,-14.3%,2.5%,-17.6%,?,-16.7%
Cc1[nH]nc2ccc(-c3cncc(OC[C@@H](N)Cc4c[nH]c5ccccc45)c3)cc12,·,0.891µM*,·,?,?,?
Fc1ccc(-c2ccc3c(c2)C2CC3CCN2)cc1 (stereo not given),-12.3,-5.9%,·,?,-12.0%[8.37 µM],-20.9%
CCCCNC(=O)C1(C)CCCCN1C(=O)c1ccc2c(c1)CCO2 (stereo not given),11.0,-4.3%,·,2.3%,·,-13.9%
COc1cc(Cl)c(C)cc1N1C(=O)[C@@H]2C[C@H]1CN2Cc1ccccn1,·,-2.3%,·,-8.0%,·,-10.6%
C=CCn1cc(C(=O)N2CCc3ccccc3C2)c(=O)c2cc(S(=O)(=O)N(CC)CC)ccc21,-67.4*,-13.9%,0.6%,i,-2.7%,15.4%
Cc1onc(-c2c(F)cccc2Cl)c1C(=O)Nc1ccc(S(=O)(=O)N2CCOCC2)cc1,-69.2*,-11.6%,·,-23.0%,2.9%,-18.4%
SMILES,HCMV antiviral,Vaccinia Venus,FBPA Giardia inh,VACV mCherry inh,HCV inhibitor,FMDV inh
C(=C\c1nc(N2CCCCCC2)c2ccccc2n1)/c1ccccc1,?,?,1.6%,?,?,39.8µM*
CC(C)(C)CN1CCN(Cc2nc(-c3ccc(F)cc3)cs2)CC1CCO (stereo not given),-63.6*,-14.6%,12.0%,-11.7%,2.24µM*,?
COc1ccc2c(c1)C(C)=CC(C)(C)N2S(=O)(=O)c1ccc(C)cc1,-85.9*,-22.9%,6.9%,?,-20.0%,?
O=C(c1ccco1)N1CCN(c2ncnc3sc4c(c23)CCC4)CC1,-66.7*,-14.4%,-3.3%,?,?,?
CCCc1cc(NC(=O)COC(=O)c2ccc(O)cc2O)n(-c2ccccc2)n1,0.0,·,·,·,11.2µM*,?
Cc1ccc(NC(=O)Cn2cc(C(=O)c3ccco3)c3ccccc32)c(C)c1,-73.5*,-19.7%,·,-24.3%,·,-25.4%
COc1ccc(Cc2c(C)nn(-c3nc(C)c(C(=O)Nc4cccc(C(C)=O)c4)s3)c2C)cc1,-28.2,?,·,-7.5%,·,?
Cc1ccc(CNC(=O)c2nc(-c3ccc(Cl)cc3)n3c2CCCCC3)cc1,-5.2,-12.6%,·,-25.2%,·,-21.8%
COc1ccc2[nH]c(C)cc2c1,·,-7.0%,·,-12.3%,·,·
COc1ccc(C2(CNS(=O)(=O)c3ccc(C)cc3)CCOCC2)cc1,0.0,-3.5%,2.4%,i,-13.0%,1.2%
CC1=CC(C)(C)N(C(=O)CCl)c2cc(C)ccc21,-27.2,-9.7%,-4.5%,-8.1%,?,-28.4%
Cc1cc(C)c(NC(=O)CCCN2CCCC2)c(C)c1,-67.2*,9.1%,-14.7%,i,8.3%,-2.5%
Cc1cc(C)cc(NC(=O)CCCn2c3ccccc3c(=O)c3ccccc32)c1,-77.4*,?,·,?,·,?
NC(=O)c1ccsc1NC(=O)CCS(=O)(=O)c1ccc(F)cc1,-63.4*,?,·,?,?,?
COc1ccc(C(C#N)c2ccc(Cl)nn2)cc1 (stereo not given),5.2,-2.9%,-1.2%,-0.6%,10.4%,8.7%
COc1ccc(C(=O)C[n+]2cccc3cccc(O)c32)cc1,·,-13.7%,·,i,·,·
CC(C)Nc1nc(NC(C)C)nc(N(C)N)n1,13.6,-12.0%,9.1%,-14.4%,5.62µM*,-7.8%
Cn1c(SCc2ccccc2Cl)nc(=O)c2c1NC(=O)CC2c1cc(F)ccc1F (stereo not given),2.6,-7.6%,·,2.9%,·,-8.9%
COc1cc(N=Nc2cccc(S(N)(=O)=O)c2)c2ccccc2c1N,-65.5*,54.0%,?,?,?,?
C=CCNCCCCOc1ccc(Br)cc1C,-28.7,-10.9%,?,-20.3%,-26.5%,-16.1%
O=C(Nc1ccccc1)c1ccc(Nc2c([N+](=O)[O-])cc([N+](=O)[O-])c3ccccc23)cc1,-74.2*,?,3.1%,?,?,?
COc1cccc(-c2ccc(NC(=O)C3CCCN(Cc4cc(C)[nH]n4)C3)cc2)c1 (stereo not given),?,-20.3%,1.1%,?,?,-6.0%
COc1ccc(CNC(=O)Cc2ccc(NC(=O)N3CCCCc4ccccc43)cc2)cc1,36.2,-19.8%,·,-18.7%,·,3.8%
Cc1n[nH]c(=O)c2c(NC(=O)CSc3nc4ccccc4c(=O)n3CCCOC(C)C)oc(C)c12,-97.9*,-15.2%,·,i,-5.0%,-15.4%
